Source: PubChem BioAssay (National Center for Advancing Translational Sciences (NCATS))
This is one part of a sample in which hits are shown more often than they occur.
12-LOX inh = ALOX12 (human) lipoxygenase inhibition; purified 12hLO, xylenol orange hydroperoxide absorbance; AID 1671190; 580,000 compounds, 1.1% hits; Potency, µM (series often up to 108 µM), hits mostly inhibitors; P18054
Target sequence (P18054 whole entry, looked up): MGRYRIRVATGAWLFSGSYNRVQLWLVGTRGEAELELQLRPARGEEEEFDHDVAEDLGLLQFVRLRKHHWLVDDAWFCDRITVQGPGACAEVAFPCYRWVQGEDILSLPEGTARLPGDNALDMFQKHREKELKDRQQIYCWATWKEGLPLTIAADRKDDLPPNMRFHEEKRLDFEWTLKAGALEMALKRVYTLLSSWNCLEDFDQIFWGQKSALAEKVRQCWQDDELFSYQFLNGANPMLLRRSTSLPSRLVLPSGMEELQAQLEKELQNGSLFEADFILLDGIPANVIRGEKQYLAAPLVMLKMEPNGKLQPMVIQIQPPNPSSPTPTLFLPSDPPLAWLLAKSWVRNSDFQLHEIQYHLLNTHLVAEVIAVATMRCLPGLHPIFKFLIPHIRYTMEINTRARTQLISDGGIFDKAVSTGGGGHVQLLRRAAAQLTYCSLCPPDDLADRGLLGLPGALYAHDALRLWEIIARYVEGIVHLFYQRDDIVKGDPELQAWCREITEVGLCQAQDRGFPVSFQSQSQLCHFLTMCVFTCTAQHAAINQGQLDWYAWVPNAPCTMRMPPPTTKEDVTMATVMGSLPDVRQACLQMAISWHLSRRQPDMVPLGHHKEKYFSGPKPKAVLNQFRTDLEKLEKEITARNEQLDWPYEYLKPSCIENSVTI
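Hydroperoxide product was detected by ferrous iron/xylenol orange as the 573 to 405 nm absorbance ratio. Arachidonic acid at 40 uM (final) was turned over for 30 min at room temperature by 150 nM human 12hLO, pH 7.0 Hepes buffer, after 15 min compound preincubation.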
DT40 TDP1 no CPT = qHTS for Inhibitors of human tyrosyl-DNA phosphodiesterase 1 (TDP1): qHTS in cells in absence of CPT; 420,000 compounds, 15% hits; AID 686978, 2013; DT40 Tdp1-/- hTDP1 cells, no CPT, ATP luminescence, 48 h; Potency, µM (series often up to 46.2 µM), usual class: inhibitors; further: nearly all actives have a fitted effect of over 55% in size
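No-CPT arm: Tdp1-/-;hTDP1 DT40 cells (400/well) plus compounds, incubated ≥48 hr at 37 °C. Readout CellTiter-Glo luminescence.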
TDP1 cell CPT = growth inhibition of DT40 Tdp1-/-;hTDP1 cells with camptothecin (screen for TDP1 inhibitors); chicken DT40 Tdp1-/-;hTDP1 cells + 20 nM CPT, ATP luminescence, 48 h; Potency, µM (doses to about 46.2 µM), most hits filed as inhibitors; 420,000 compounds, 12% hits; AID 686979; further: nearly all actives have a fitted effect of over 55% in size
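Chicken DT40 Tdp1-/- cells stably complemented with human TDP1 were seeded at 400 cells/well in medium containing 20 nM camptothecin, exposed to pin-transferred compounds, and grown at 37 °C for at least 48 hr. Viability was read as ATP luminescence.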
HT1080NT lethal = kills 2HG-producing HT-1080-NT fibrosarcoma cells; HT-1080-NT fibrosarcoma viability, CellTiter-Glo ATP luminescence, 48 h; Potency, µM (doses to about 46.1 µM), most hits filed as cytotoxic; 360,000 compounds, 1.6% hits; AID 686970;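 further: NT is the 2HG producing partner of a matched IDH1 knockdown line; nearly all actives have a fitted effect of over 55% in size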
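Toxicity toward the 2HG-producing NT line was scored as %Activity, normalised to DMSO and no-cell wells, from CellTiter-Glo luminescence after 48 hours' treatment.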
HT1080 IDH1KD tx = kills HT-1080 cells with IDH1 knockdown. HT-1080 IDH1 knockdown viability, ATP luminescence, 48 h. Potency, µM (doses to about 46.1 µM), most hits filed as cytotoxic. 360,000 compounds, 2% hits. AID 686971
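Viability of IDH1-knockdown HT-1080 fibrosarcoma cells was assessed by CellTiter-Glo after 48 h at 37 °C with titrated compound; concentration-effect curves were classified by fit quality and response size.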
IL-1B inflam inh = inflammasome signaling inhibition, IL-1 beta readout. activity change, % at 57.5 µM. 360,000 compounds, 4.7% hits. AID 743279. THP-1 LPS/ATP IL-1B secretion, AlphaLISA, 16 h; hits give low values; in the data active means activity change below about -50%; inconclusive means mostly about -30% to -49%
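THP-1 cells pretreated 1 hr with compounds (up to 57.5 uM final), then stimulated with LPS (250 ng/mL final) plus ATP (1.25 mM final); secreted IL-1B measured by AlphaLISA after 16 hr, decreased signal indicating inhibition.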
Numbers stand for hits; . = inactive; ? = inconclusive; / = no result shown; [ ] = remark or other dose. Unless noted, the call rests on the fitted dose curve; in most records, active means well fitted curve in the direction sought with a large enough effect; inconclusive means small, poorly fitted or top-dose-only effect, or another doubt; inactive means no such curve, though single readings can be large; an effect the other way counts as inactive or inconclusive.

SMILES	12-LOX inh	DT40 TDP1 no CPT	TDP1 cell CPT	HT1080NT lethal	HT1080 IDH1KD tx	IL-1B inflam inh
COc1cc(OC)c(NC(=O)CCc2ncc(-c3ccccc3)o2)cc1Cl	.	/	/	/	/	/
CNc1c(NS(=O)(=O)c2cc(C)cc(C)c2)c(=O)oc2ccccc12	.	/	/	/	/	/
O=C(c1ccccc1-n1cccn1)N1CCOc2c(cc(-c3ncc(C(F)(F)F)cc3Cl)cc2OCC2CCCO2)C1 (stereo unspecified)	.	.	?	/	/	/
Cc1ccc([N+](=O)[O-])c(OCCCN2CCC(Cc3ccccc3)CC2)c1	.	21µM	21µM	?	?	-60
COc1cccc(N2CCN(C(=O)c3cn(Cc4ccccc4)nc3-c3cccnc3)CC2)c1	.	2.06µM	2.59µM	5.8µM	3.26µM	.
COc1ccc(C2=Nc3ccccc3OC2)cc1	45µM	15µM	26µM	.	.	.
COc1ccc(C2=Nc3ccc(F)cc3NC(c3cccc(C(F)(F)F)c3)=N2)cc1	.	?	23.1µM	/	/	/
O=Cc1cn(CC(=O)N2CCc3ccccc32)c2ccccc12	.	?	.	.	.	.
Cc1cc(C)c(Cn2c(=O)n(CCCC(=O)NCc3ccco3)c(=O)c3ccccc32)c(C)c1	.	18µM	?	.	.	.
COc1cc(C2c3c(n[nH]c3C)Nc3[nH]c(=O)[nH]c(=O)c32)ccc1OC(F)F (stereo unspecified)	.	/	/	/	/	/
CC(=O)Nc1ccc(O)cc1[N+](=O)[O-]	.	.	.	.	.	.
OCCCN1CCN(CCOc2ccccc2-c2ccccc2)CC1	.	?	.	.	.	.
O=c1cc(CN2CCN(C/C=C/c3ccccc3)CC2)c2cc(O)ccc2o1	.	?	?	26µM	?	-54
Cn1c(SCC(=O)NC(=O)Nc2ccccc2)nnc1-c1ccncc1	.	.	.	.	.	.
COC(=O)C1=C(C)N(CCc2ccccc2)C(=O)/C1=C\c1ccco1	.	?	?	.	.	.
CCCCn1nc(C(=O)NC2CCCCCC2)c2ccccc2c1=O	.	13µM	?	.	.	.
Fc1ccc(COc2ccc3ccccc3c2CNCc2ccncc2)cc1	.	/	/	/	/	/
CCOC(=O)C(CC)/C(C)=N\NC(=O)c1ccccc1O (stereo unspecified)	.	23.1µM	16.4µM	?	16.4µM	.
Cn1c(COc2cc(Cl)ccc2Cl)n[nH]c1=S	50µM	/	/	/	/	/
Cc1cc(C)cc(N2CCn3c2nc2c3c(=O)n(CCc3ccccc3)c(=O)n2C)c1	.	.	.	/	/	/
Cc1ccc(CNc2ncnc3onc(C)c23)cc1	.	15µM	16µM	/	/	/
COc1ccc(C)cc1NC(=O)CCN1CCN(c2ccccc2F)CC1	?	?	?	.	.	.
CC(=O)OC1=CN(Cc2ccccc2)S(=O)(=O)c2ccccc21	.	.	.	/	/	/
Cc1cccc(OCc2nnc(SCC(=O)Nc3ccc(C)c(C)c3)o2)c1	.	.	.	.	.	.
CSCC[C@H](NC(=O)OC(C)(C)C)c1nnc(SC)o1	.	/	/	/	/	/
SMILES	12-LOX inh	DT40 TDP1 no CPT	TDP1 cell CPT	HT1080NT lethal	HT1080 IDH1KD tx	IL-1B inflam inh
COc1cc(OC)c2c(C)c(CC(=O)N3CCC(O)(c4ccc(Cl)cc4)CC3)c(=O)oc2c1	.	/	/	/	/	/
N#CCCCN1C(=O)C(O)(CC(=O)c2ccc3c(c2)OCCO3)c2ccccc21 (stereo unspecified)	?	?	?	.	.	.
C[S+](=O)([O-])N1CC2(CCCN(C3CCCCC3)C2)Cc2ccccc21 (stereo unspecified)	.[6.33 µM]	/	/	/	/	/
Cc1cc(C)n(CC(=O)N2CCC(n3c(C(C)C)nc4cccnc43)CC2)n1	.	.	.[9.04 µM]	/	/	/
CCCCOC(=O)/C=C\C(=O)NC(N)=O	.	?	?	?	?	-105
CCOc1ccc(CN(C)C(=O)c2ccc(S(=O)(=O)N(C)c3ccccc3OC)cc2)cc1	.	10µM	?	.[9.24 µM]	.	.
CCc1nnc(NC(=O)CSc2nc3c(c(=O)n2C)SC(C)C3)s1 (stereo unspecified)	.	20.6µM	?	.	.	.
Cc1noc(C)c1CSCC(=O)Nc1cccc(C(F)(F)F)c1	.	.	.	.	.	.
Cc1cccc(NS(=O)(=O)c2ccc(C)c(C(=O)NCC(c3cccs3)N(C)C)c2)c1 (stereo unspecified)	.	?	18.4µM	.	.	.
Cc1cc(-c2cc(F)cc3c2OC(CNC(=O)CCn2cncn2)C3)ccc1F (stereo unspecified)	.	.	.[9.04 µM]	/	/	/
O=C(NCc1ccccc1)c1onc(CSc2ccccc2)c1C(=O)NCC1CC1	?	21µM	13µM	.	.	-52
COc1ccc(-c2c(C#N)c(N)nc3c2CCc2ccccc2-3)cc1OC	.	7.3µM	8.2µM	?	21µM	.
COc1ccc(NC(=O)Nc2ccc(O)c3ccccc23)cc1	?	13µM	5.8µM	.	.	.
COc1ccc(C2CC(=O)c3c(C)nc(N4CCN(Cc5ccccc5)CC4)nc3C2)cc1OC (stereo unspecified)	.	13µM	11.6µM	.	.	.
O=C(NCc1cc(F)ccc1F)C1CCN(c2cn[nH]c(=O)c2)C1 (stereo unspecified)	.	/	/	/	/	/
O=C1CC2(CCN(CC3CCCCC3)CC2)Oc2ccccc2N1	.	/	/	/	/	/
Cc1cccc(C)c1NC(=O)CSCc1cnn(-c2ccccc2)c1-n1cccc1	?	10.3µM	10.3µM	/	/	/
O=C(Nc1ccc2c(c1)CCC2)c1cc(-c2ccncc2)nc2ccc(Br)cc12	.	/	/	/	/	/
O=C(CSCc1ccc(Cl)cc1)Nc1ccc(S(=O)(=O)N2CCCCCC2)cc1	.	?	?	.	.	.
COC(=O)C1=C(C)N(Cc2ccccc2C(F)(F)F)C(=NCc2ccccc2C(F)(F)F)NC1c1cccc(F)c1 (stereo unspecified)	.	/	/	/	/	/
COc1ccccc1N1CC2(C1)CN(c1ccccc1)C(=O)O2	.	/	/	/	/	/
Cc1ccc2nc(Nc3nc(-c4ccccc4)cc(=O)[nH]3)nc(C)c2c1	.	8.2µM	13µM	.	.	?
COc1ccc2c(c1)OC[C@H]1[C@H]2N2C(=O)c3ccc(F)cc3NC(=O)[C@@]2(C)[C@H]1c1ccccc1	.	23µM	18µM	?	?	-54
CC(C)Oc1ccc(CN2CCC2(C)C(=O)NCc2cccc3ccccc23)cc1 (stereo unspecified)	.	15µM	12µM	18µM	?	.
CC(=O)c1ccc(NC(=O)C2CCC(CNS(=O)(=O)c3cccs3)CC2)cc1 (stereo unspecified)	.	.	.	/	/	/
FC(F)(F)c1cccc(Sc2cc(C(F)(F)F)nc(-c3ccccn3)n2)c1	?	21µM	18µM	.	.	.
Cc1c(C(=O)NCCC2=CCCCC2)sc2ncnc(N3CCCCC3C)c12 (stereo unspecified)	?	.	?	.	.	-80.4
O=C(Nc1nc(-c2ccncc2)cs1)c1ccco1	.	11.2µM	?	.	.	.
COc1ccccc1/C=N\NC(=O)c1ccc(COc2ccc(C)c(C)c2)o1	.	.	.	.	.	.
Cc1ccc(S(=O)(=O)Nc2ccc3c(c2)C(=O)N([C@@H](C)CO)C[C@@H](C)[C@@H](CN(C)CC2CC2)OCCCC[C@@H](C)O3)cc1	?	?	?	.	.	.
